Source: PubChem BioAssay
Activity calls are given as the source filed them.

What was measured:
[1] = binders of probe aFSTL3 on microarray, primary screen, stem cell growth factor project, biochemical, small-molecule microarray, fluorescence 635/667 (AID 1064); conditions: higher = more signal;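 note: measures binding of the biotinylated anti-FSTL3 antibody to printed compounds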
[2] = binders from COS7 lysate, DM2A8 probe, primary screen, torsin A project, cell lysate, small-molecule microarray, fluorescence 635/667 (AID 1065); conditions: higher = more signal, COS7 lysate expressing mutant human TOR1A
[3] = binders of probe aFGF2 on microarray, primary screen, stem cell growth factor project, biochemical, small-molecule microarray, fluorescence 635/667 (AID 1067); conditions: higher = more signal;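 note: measures binding of biotinylated aFGF2 protein to printed compounds on slides; z-score merges feature fluorescence and signal-to-noise across triplicate slides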
[4] = binders of probe aFGF10 on microarray, primary screen, stem cell growth factor project, biochemical, small-molecule microarray, fluorescence 635/667 (AID 1071); conditions: higher = more signal;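 note: score merges 667 nm spot intensity and signal to noise from triplicate slides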
[5] = molecular target: Neurogenic locus notch homolog protein 2 (Homo sapiens) (UniProt Q04721); assay: Notch2 binders on small-molecule microarrays, primary screen, biochemical, small-molecule microarray, 635 nm fluorescence, stem cell growth factors (AID 1073); conditions: Notch2 binding, higher = more signal
[6] = molecular target: Pro-neuregulin-1, membrane-bound isoform (Homo sapiens) (UniProt Q02297); assay: NRG1 binders on small-molecule microarrays, primary screen, psychiatric disease protein project, biochemical, small-molecule microarray, fluorescence 635/667 (AID 1075); conditions: NRG1 binding, 635 nm fluorescence, higher = more signal;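 note: score combines 667 nm spot fluorescence with signal to noise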
[7] = system: Neuregulin-1 EGF-like domain; assay: binders of neuregulin-1 EGF-like domain, primary screen, biochemical, small-molecule microarray, 635 nm fluorescence (AID 1081); conditions: small-molecule microarray binding, higher = more signal;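 note: binding of the protein to compounds printed on small-molecule microarray slides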
[8] = FRG1 promoter luciferase signal modulators, primary screen, FRG1 inhibition for FSHD, cell-based, C2C12 myotubes, firefly/Renilla luciferase, luminescence (AID 1084); conditions: higher = more signal, called active from +8 up or from −8 down
[9] = binders of probe aFST on microarray, primary screen, stem cell growth factor project, biochemical, small-molecule microarray, fluorescence 635/667 (AID 1086); conditions: higher = more signal;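 note: score merges 667 nm fluorescence with signal-to-noise of each printed compound spot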
[10] = binders of probe aHhip on microarray, primary screen, stem cell growth factor project, biochemical, small-molecule microarray, fluorescence 635/667 (AID 1087); conditions: higher = more signal;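 note: score merges spot fluorescence at 667nm with spot signal to noise ratio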
[11] = system: PRMT1 (protein arginine N-methyltransferase 1); assay: PRMT1 binders on small-molecule microarrays, primary screen, biochemical, small-molecule microarray, 635 nm fluorescence (AID 1088); conditions: small-molecule microarray binding, higher = more signal;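 note: binding of Prmt1 protein to compounds spotted on small-molecule microarray slides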
[12] = yeast growth modulation, basal conditions, primary screen, YJM789 clinical isolate, OD600, 24 h (AID 1089);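 note: growth of clinical yeast isolate S. cerevisiae YJM 789 seeded 1000 cells per well; test concentration not given here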; conditions: S. cerevisiae YJM789 growth, higher = more signal, called active from +8 up or from −8 down
[13] = fission yeast growth modulation, primary screen, strain 972, OD600, 24 h, no modulator (AID 1090);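 note: basal condition with compound alone and no growth modifier present; test concentration not given here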; conditions: S. pombe 972 growth, higher = more signal, called active from +8 up or from −8 down
[14] = S. cerevisiae growth modulation with rapamycin, primary screen, strain BY4716, OD600, 96 h (AID 1091); conditions: higher = more signal, called active from +8 up or from −8 down; note: test concentration not given here
[15] = molecular target: Torsin-1A-interacting protein 2 (Homo sapiens) (UniProt Q8NFQ8); assay: LULL1 binders on small-molecule microarray, primary screen, cell lysate, human LULL1 lysate, 635/667 nm fluorescence (AID 1092); conditions: hLULL1 lysate binding, 635 nm fluorescence, higher = more signal;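 note: probe is lysate of COS7 cells overexpressing human LULL1; score merges per-feature 667 nm fluorescence with signal-to-noise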
[16] = E. coli growth modulation, two-sided OD650, primary screen, E. coli filamentation project, strain DRC41, 24 h (AID 1093); conditions: OD650, 24 h, higher = more signal, called active from +8 up or from −8 down;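 note: MC1000 strain lacking acrAB efflux and sulA so SOS filamentation is blocked; test concentration not given here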
[17] = small-molecule microarray binders of probe aLefty2, primary screen, biochemical, biotinylated probe, 635/667 nm fluorescence (AID 1094); conditions: higher = more signal;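 note: score merges spot fluorescence near 667 nm with spot signal-to-noise ratio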
[18] = system: Noggin (protein binding on small-molecule microarray); assay: Noggin binders on small-molecule microarray, primary screen, biochemical, 635/667 nm fluorescence (AID 1095); conditions: 635 nm fluorescence, higher = more signal;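 note: score merges 667 nm feature fluorescence with signal to noise over triplicate slides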
[19] = molecular target: Neurogenic locus notch homolog protein 3 (Homo sapiens) (UniProt Q9UM47); assay: NOTCH3 binders on small-molecule microarray, primary screen, biochemical, 635/667 nm fluorescence (AID 1096); conditions: NOTCH3 binding, 635 nm fluorescence, higher = more signal
[20] = small-molecule microarray binders of probe aEGFR, primary screen, biochemical, biotinylated probe, 635/667 nm fluorescence (AID 1097); conditions: higher = more signal;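 note: probe is a biotinylated anti-EGFR antibody binding compounds printed on slides; score combines fluorescence near 667 nm and signal to noise of each spot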

Sequence of Pro-neuregulin-1, membrane-bound isoform (Homo sapiens) (Q02297 whole entry, looked up, the tested form may be a part, canonical isoform): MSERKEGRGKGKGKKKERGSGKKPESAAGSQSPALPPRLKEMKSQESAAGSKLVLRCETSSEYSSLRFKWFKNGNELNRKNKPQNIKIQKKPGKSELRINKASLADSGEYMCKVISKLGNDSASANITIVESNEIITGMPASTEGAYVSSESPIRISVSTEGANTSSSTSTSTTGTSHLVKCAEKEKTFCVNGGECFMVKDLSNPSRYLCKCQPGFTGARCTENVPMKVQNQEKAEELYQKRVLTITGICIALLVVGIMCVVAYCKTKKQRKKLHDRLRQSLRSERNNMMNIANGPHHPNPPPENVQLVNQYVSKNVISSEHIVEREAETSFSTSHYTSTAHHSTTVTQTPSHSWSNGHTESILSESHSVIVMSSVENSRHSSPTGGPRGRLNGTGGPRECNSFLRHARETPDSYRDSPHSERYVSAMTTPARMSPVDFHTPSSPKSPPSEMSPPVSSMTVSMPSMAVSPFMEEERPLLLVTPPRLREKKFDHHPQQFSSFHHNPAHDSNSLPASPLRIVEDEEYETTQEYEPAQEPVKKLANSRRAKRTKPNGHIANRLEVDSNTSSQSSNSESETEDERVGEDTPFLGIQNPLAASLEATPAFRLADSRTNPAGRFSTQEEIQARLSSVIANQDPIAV
Sequence of Neurogenic locus notch homolog protein 3 (Homo sapiens) (Q9UM47 whole entry, looked up): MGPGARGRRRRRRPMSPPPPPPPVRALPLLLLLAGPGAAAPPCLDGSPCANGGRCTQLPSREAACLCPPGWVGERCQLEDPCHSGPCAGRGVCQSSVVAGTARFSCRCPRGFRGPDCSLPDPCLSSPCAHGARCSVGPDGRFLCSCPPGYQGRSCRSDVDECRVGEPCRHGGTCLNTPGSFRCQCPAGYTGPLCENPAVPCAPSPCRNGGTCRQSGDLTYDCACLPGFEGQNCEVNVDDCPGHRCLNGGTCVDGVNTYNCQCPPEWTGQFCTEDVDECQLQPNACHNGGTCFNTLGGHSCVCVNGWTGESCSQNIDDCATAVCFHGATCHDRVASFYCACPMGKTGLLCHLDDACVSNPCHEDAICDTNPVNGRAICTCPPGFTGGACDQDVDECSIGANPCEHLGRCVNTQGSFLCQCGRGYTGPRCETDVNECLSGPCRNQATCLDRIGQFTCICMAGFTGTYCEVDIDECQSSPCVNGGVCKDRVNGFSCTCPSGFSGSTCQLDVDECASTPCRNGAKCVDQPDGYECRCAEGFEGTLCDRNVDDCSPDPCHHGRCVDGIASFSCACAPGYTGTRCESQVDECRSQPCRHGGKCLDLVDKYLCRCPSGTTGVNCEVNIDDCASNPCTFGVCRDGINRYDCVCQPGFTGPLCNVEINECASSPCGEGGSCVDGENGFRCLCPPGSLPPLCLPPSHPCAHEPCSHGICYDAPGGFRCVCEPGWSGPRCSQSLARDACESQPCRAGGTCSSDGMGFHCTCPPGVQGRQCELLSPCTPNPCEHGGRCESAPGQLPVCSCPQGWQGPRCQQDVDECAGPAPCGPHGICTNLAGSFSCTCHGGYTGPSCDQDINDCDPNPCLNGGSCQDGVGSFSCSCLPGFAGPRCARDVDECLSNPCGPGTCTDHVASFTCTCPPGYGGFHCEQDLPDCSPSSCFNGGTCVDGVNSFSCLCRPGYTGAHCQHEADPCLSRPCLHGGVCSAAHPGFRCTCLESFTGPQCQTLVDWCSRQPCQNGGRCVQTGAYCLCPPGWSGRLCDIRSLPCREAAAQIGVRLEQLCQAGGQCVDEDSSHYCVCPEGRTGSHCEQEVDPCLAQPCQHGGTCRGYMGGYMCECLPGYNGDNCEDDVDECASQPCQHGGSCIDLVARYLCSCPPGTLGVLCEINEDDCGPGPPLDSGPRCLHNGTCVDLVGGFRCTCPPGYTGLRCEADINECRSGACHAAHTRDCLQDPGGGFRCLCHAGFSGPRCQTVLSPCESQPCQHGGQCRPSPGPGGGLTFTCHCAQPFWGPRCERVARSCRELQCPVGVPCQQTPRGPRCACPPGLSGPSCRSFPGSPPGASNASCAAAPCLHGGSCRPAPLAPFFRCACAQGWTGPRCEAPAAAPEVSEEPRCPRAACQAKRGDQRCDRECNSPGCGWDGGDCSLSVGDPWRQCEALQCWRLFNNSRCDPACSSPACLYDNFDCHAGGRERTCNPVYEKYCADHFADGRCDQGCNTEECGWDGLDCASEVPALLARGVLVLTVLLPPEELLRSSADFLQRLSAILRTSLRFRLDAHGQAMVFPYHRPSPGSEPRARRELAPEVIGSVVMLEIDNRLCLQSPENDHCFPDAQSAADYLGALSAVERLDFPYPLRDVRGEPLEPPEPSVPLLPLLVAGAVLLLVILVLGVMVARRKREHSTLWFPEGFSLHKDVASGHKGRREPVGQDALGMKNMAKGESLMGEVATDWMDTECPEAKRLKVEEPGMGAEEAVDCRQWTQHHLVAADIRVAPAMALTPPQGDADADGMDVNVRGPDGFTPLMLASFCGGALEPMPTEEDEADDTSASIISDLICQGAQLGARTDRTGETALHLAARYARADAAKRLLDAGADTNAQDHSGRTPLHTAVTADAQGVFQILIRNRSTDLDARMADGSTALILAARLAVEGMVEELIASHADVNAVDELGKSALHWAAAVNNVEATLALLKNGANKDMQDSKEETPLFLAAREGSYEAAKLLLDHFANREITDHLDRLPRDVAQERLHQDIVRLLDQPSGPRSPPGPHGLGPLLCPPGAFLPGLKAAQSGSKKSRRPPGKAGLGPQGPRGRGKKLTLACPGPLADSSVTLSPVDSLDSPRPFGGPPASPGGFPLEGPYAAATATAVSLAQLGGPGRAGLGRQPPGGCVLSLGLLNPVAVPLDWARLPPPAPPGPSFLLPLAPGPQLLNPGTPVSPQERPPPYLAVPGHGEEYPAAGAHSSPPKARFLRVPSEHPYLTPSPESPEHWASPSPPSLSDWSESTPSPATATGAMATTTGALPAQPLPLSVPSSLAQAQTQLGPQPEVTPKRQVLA
Sequence of Torsin-1A-interacting protein 2 (Homo sapiens) (Q8NFQ8 whole entry, looked up): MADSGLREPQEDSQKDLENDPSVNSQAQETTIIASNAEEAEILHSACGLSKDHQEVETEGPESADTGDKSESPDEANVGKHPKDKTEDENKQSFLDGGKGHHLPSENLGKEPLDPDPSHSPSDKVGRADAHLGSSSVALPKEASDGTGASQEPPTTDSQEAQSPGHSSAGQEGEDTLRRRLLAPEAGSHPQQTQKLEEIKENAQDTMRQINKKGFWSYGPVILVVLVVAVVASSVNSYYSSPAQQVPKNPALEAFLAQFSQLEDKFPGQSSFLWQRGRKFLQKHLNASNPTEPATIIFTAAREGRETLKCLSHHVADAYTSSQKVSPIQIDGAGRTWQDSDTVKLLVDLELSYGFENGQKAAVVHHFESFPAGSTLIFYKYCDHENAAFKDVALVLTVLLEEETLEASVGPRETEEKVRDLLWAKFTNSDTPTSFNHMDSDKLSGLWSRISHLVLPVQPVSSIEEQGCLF

Molecule `CN(C)CCCNC(=O)[C@@H]1c2ccccc2C(=O)N(C2CCCCC2)[C@H]1c1ccc(CO)cc1` has a composite z-score [1] of -0.537, a composite z-score [2] of 0.249 and a composite z-score [3] of 0.0036. For the same molecule, the composite z-score [4] was 0.577, the composite z-score [5] was 1.57 and the composite z-score [6] was 1.59. The composite z-score [7] was 1.41, the z-score [8] was -0.988 (inactive) and the composite z-score [9] was 0.434. For the same molecule, the composite z-score [10] was -0.131, the composite z-score [11] was 1.55 and the z-score [12] was 0.154 (inactive). The z-score [13] was -1.13 (inactive), the z-score [14] was -1.02 (inactive) and the composite z-score [15] was 3.08. For the same molecule, the z-score [16] was 0.37 (inactive), the composite z-score [17] was -0.118 and the composite z-score [18] was 0.98. For the same molecule, the composite z-score [19] was 1.03 and the composite z-score [20] was 0.251.
`COc1ccc(C#Cc2ccc3c(c2)[C@]2(C(=O)N3)[C@H](c3ccc(OCCO)cc3)N3[C@H](c4ccccc4)[C@H](c4ccccc4)OC(=O)[C@H]3[C@@H]2C(=O)N2CCc3cc(OC)c(OC)cc3C2)cc1` showed a composite z-score [1] of -0.253, a composite z-score [2] of 0.447 and a composite z-score [3] of -0.0746. For the same molecule, the composite z-score [4] was 0.862, the composite z-score [5] was 1.2 and the composite z-score [6] was 1.78. For the same molecule, the composite z-score [7] was 1.16, the z-score [8] was 1.14 (inactive) and the composite z-score [9] was 0.0959. The composite z-score [10] was -0.623, the composite z-score [11] was 1.55 and the z-score [12] was 2.27 (inactive). For the same molecule, the z-score [13] was 1.94 (inactive), the z-score [14] was 4.57 (inactive) and the composite z-score [15] was 2.81. For the same molecule, the z-score [16] was 0.0933 (inactive), the composite z-score [17] was -0.209 and the composite z-score [18] was 0.784. The composite z-score [19] was 1.12 and the composite z-score [20] was 0.481.
`CC(C)CNC(=O)[C@@H]1c2ccccc2C(=O)N(C2CCCCC2)[C@H]1c1ccc(CO)cc1` showed a composite z-score [1] of 0.386, a composite z-score [2] of -0.754 and a composite z-score [3] of -0.0962. The composite z-score [4] was -0.305, the composite z-score [5] was -0.354 and the composite z-score [6] was 1.69. For the same molecule, the composite z-score [7] was 1.28, the z-score [8] was -1.8 (inactive) and the composite z-score [9] was 0.0088. The composite z-score [10] was 0.0497, the composite z-score [11] was 0.933 and the z-score [12] was -0.417 (inactive). For the same molecule, the z-score [13] was -0.641 (inactive), the z-score [14] was -0.812 (inactive) and the composite z-score [15] was 3.03. For the same molecule, the z-score [16] was 3.31 (inactive), the composite z-score [17] was -0.137 and the composite z-score [18] was -0.369. For the same molecule, the composite z-score [19] was -0.358 and the composite z-score [20] was -0.218.
In the case of `C=C[C@H](C)[C@H](OC(=O)Nc1ccc(OC)cc1)c1ccc(OCCO)cc1`, the composite z-score [1] is reported as 0.284, the composite z-score [2] is reported as -0.294 and the composite z-score [3] is reported as -0.181. The composite z-score [4] was -1.65, the composite z-score [5] was -1.34 and the composite z-score [6] was -0.154. The composite z-score [7] was 0.834, the z-score [8] was 3.14 (inactive) and the composite z-score [9] was -0.635. For the same molecule, the composite z-score [10] was -0.0173, the composite z-score [11] was -0.173 and the z-score [12] was 0.164 (inactive). For the same molecule, the z-score [13] was -2.2 (inactive), the z-score [14] was -1.43 (inactive) and the composite z-score [15] was 0.038. The z-score [16] was 2.01 (inactive), the composite z-score [17] was -0.129 and the composite z-score [18] was -1.14. The composite z-score [19] was -0.36 and the composite z-score [20] was -0.216.
In the case of `COc1ccc(CCNC(=O)[C@@]2(Cc3ccccc3I)c3ccccc3C(=O)N(Cc3ccccc3Cl)[C@H]2c2ccc(CO)cc2)cc1`, the composite z-score [1] is reported as 0.696, the composite z-score [2] is reported as 0.348 and the composite z-score [3] is reported as 0.189. It also gave a composite z-score [4] of 0.0625, a composite z-score [5] of 0.0077 and a composite z-score [6] of 1.8. The composite z-score [7] was 1.22, the z-score [8] was -3.44 (inactive) and the composite z-score [9] was 0.262. For the same molecule, the composite z-score [10] was 0.674, the composite z-score [11] was 1.46 and the z-score [12] was -0.372 (inactive). The z-score [13] was -0.645 (inactive), the z-score [14] was -0.0387 (inactive) and the composite z-score [15] was 2.35. For the same molecule, the z-score [16] was -1.3 (inactive), the composite z-score [17] was 0.23 and the composite z-score [18] was -0.383. The composite z-score [19] was 0.0854 and the composite z-score [20] was 0.0284.
